Rows were chosen to be rich in hits. Some 1.2% of all compounds tested hit in one or more screens of this group.
RGS8-Gao: modulates binding of RGS8 to human Galphao | multiplexed bead flow cytometry; actives lie on both sides | 220,000 tested, 0.34% active | response (percent of control binding), % at 10 µM; in the data active = response below about 60% or above about 140%; inactive = in between;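 also: Galphao activated as the GDP aluminium fluoride complex binding bead-coupled RGS8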
Target sequence (P09471 whole entry, looked up): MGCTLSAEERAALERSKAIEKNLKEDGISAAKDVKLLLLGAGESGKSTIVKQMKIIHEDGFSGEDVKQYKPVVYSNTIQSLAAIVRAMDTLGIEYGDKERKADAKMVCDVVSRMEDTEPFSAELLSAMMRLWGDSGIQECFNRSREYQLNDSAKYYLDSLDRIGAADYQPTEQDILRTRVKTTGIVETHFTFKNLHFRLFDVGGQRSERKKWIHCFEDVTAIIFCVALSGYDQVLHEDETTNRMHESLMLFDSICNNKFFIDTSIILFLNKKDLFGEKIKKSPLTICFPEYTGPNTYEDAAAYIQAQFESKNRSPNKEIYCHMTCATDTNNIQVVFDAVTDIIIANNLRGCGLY
RGS16-Gao: modulates binding between human RGS16 and Galphao; bead-based flow cytometry RGS16-Galphao binding, fluorescence; actives lie on both sides; binding response (% of control), % at 10 µM; 220,000 tested, 0.38% active; AID 1441;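 also: Galphao activated by GDP with aluminum fluoride before binding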
RGS7-Gao reg: human RGS7-Galphao interaction regulation; Multiplexed bead flow cytometry, RGS7-Galphao binding; actives lie on both sides; AID 1439; 220,000 tested, 0.35% active; binding response (% of control), % at 10 µM; P09471; in the data active = binding response below about 49% or above about 150%; inconclusive = no clear call, values can overlap the other calls; inactive = in between;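 also: fluorescent Galphao held in activated GDP-AlF4 state binding bead-coupled RGS7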
Avidin bead fluor: compound fluoresces at 488/530 nm on avidin beads. compound fluorescence 488/530 nm, flow cytometry; stronger effect = higher value. fluorescence (KMESF) at 10 µM. 220,000 tested, 0.38% active. AID 1775; in the data active = fluorescence above about 47
RGS4-Gao reg: modulates binding of RGS4 to human Galphao | Multiplexed bead flow cytometry; actives lie on both sides | binding response (% of control), % at 10 µM | 220,000 tested, 0.33% active; in the data active = binding response below about 49% or above about 150%; inactive = in between;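 also: fluorescent Galphao activated with aluminum fluoride binding bead-coupled RGS4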
GSH fluor: compound fluoresces at 488/530 nm on GSH beads. GSH beads flow cytometry, compound fluorescence 488/530 nm; stronger effect = higher value. fluorescence (KMESF) at 10 µM. 190,000 tested, 0.25% active. AID 1776; in the data active = fluorescence above about 89;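 also: glutathione beads carrying GST-tagged Bcl family fusion proteins plus one bare bead set; values are compound well signal with DMSO vehicle wells as background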
RGS4-Gao HTS: modulates binding between human RGS4 and Galphao. shares compounds with RGS16-Gao. multiplexed bead flow cytometry, RGS–Galpha-o binding. RGS4–Galpha-o binding response, % at 10 µM. 1,600 tested, 99% active;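 also: fluorescently labeled Galpha-o bound to GDP with aluminium fluoride binding biotinylated RGS beads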
Biotin-avidin: interferes with biotinylated probe binding to avidin beads | 1,700 tested, under 10 active | shares compounds with RGS16-Gao | streptavidin beads, fluorescein-biotin binding, flow cytometry | inhibition, % at 10 µM;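 active = inhibition above 50%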;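 also: median green fluorescence of gated singlet beads compared with DMSO control wells; 0% = DMSO wells and 100% = complete loss of bead fluorescence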
RGS8-Gao confirm: confirmation of regulators of human RGS8-Galphao interaction | shares compounds with RGS16-Gao | bead-based flow cytometry RGS8-Galphao binding, fluorescence; actives lie on both sides | binding response (% of control), % at 10 µM | 1,700 tested, 3% active | AID 1836; in the data active = binding response below about 72% or above about 130%; inactive = in between;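 also: Galphao activated as GDP AlF4 complex before binding bead RGS8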
RGS7-Gao confirm: RGS7-Galphao interaction regulation, single point confirmation; shares compounds with RGS16-Gao; bead-based flow cytometry RGS7-Galphao binding; actives lie on both sides; response (percent of control binding), % at 10 µM; 1,700 tested, 7.8% active; in the data active = response below about 75% or above about 130%; inactive = in between;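 also: fluorescent Galphao activated with GDP and aluminum fluoride binding bead-coupled RGS7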
RGS16-Gao conf: RGS16-Galphao interaction regulation, single point confirmation | shares compounds with RGS16-Gao | bead-based flow cytometry, RGS16-Galphao binding; actives lie on both sides | response (% of control binding), % at 10 µM | 1,700 tested, 4% active; in the data active = response below about 74% or above about 130%; inactive = in between;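 also: Galphao activated as the GDP aluminium fluoride complex binding bead-coupled RGS16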
RGS4-Gao confirm: RGS4-Galphao interaction regulation, single point confirmation. 1,700 tested, 4% active. shares compounds with RGS16-Gao. RGS4-Galphao binding, multiplexed bead flow cytometry; actives lie on both sides. AID 1840. binding response (% of control), % at 10 µM; in the data active = binding response below about 74% or above about 130%; inactive = in between
RGS19-Gao conf: confirmation of regulators of human RGS19-Galphao interaction; 1,700 tested, 5% active; response (percent of control binding), % at 10 µM; shares compounds with RGS16-Gao; bead-based flow cytometry RGS19-Galphao binding; actives lie on both sides; in the data active = response below about 50% or above about 160%; inactive = in between;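 also: 100% = no compound control and 0% = blank background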
An asterisk follows results filed as active; i = inactive; ? = inconclusive; / = no result shown; [ ] = dose if it differs, or a comment. Unless noted, no rule for the calls is given here.

SMILES	RGS8-Gao	RGS16-Gao	RGS7-Gao reg	Avidin bead fluor	RGS4-Gao reg	GSH fluor	Biotin-avidin	RGS8-Gao confirm	RGS7-Gao confirm	RGS16-Gao conf	RGS4-Gao confirm	RGS19-Gao conf	others
O=C(Nc1cccc2ncccc12)c1cccnc1	/	/	/	/	/	17	-1	104	110	98	104	83
CSCCC(NC(N)=O)C(=O)NCc1cccc(Cl)c1 (centres undefined)	109	126	105	7	109	6	/	/	/	/	/	/
Cc1cccc(C(=O)Nc2nnc(SCC(=O)Nc3ccc4c(c3)oc3ccccc34)s2)c1	105	102	109	12	110	8	/	/	/	/	/	/
COCC(=O)N1CCN(c2nc3ccccc3o2)CC1	97	100	97	8	96	13	/	/	/	/	/	/
N#Cc1c(N2CCCC2)ccc(Br)c1Cl	92	85	?	4	83	/	/	/	/	/	/	/
CCC(=O)Nc1sc2c(c1C(N)=O)CCC2	12*	-7.4*	7.2*	-2	16*	22	-1	107	102	108	101	107
COc1ccccc1-n1cc(CN2CCCC(CO)(Cc3cccc(Cl)c3)C2)cn1 (centres undefined)	99	98	100	10	96	11	/	/	/	/	/	/
Cc1ccc(S(=O)(=O)NCCc2nnc3ccc(SCC(=O)Nc4nc5ccccc5s4)nn23)cc1	114	177*[activator]	109	3	105	8	0	95	91	93	92	82	RGS4-Gao HTS=105*
CC(=O)Nc1ccc(OC(=O)c2cc3cc(Br)cc(Br)c3oc2=O)cc1	80	19*	81	4	91	8	-2	100	88	96	92	96	RGS4-Gao HTS=91*
CCOC(=O)/C(=N\Nc1ccccc1Cl)N(C)C1CCCCC1	98	98	?	10	102	13	/	/	/	/	/	/
CCOC(=O)c1c(C)n(C)c2ccc(O)c(CN3CCN(C)CC3)c12	150*[activator]	345	121	3	131	47	3	94	102	96	98	95	RGS4-Gao HTS=131*
CCC(C)NC(=O)C1c2ccccc2C(=O)N1Cc1ccc(OC)cc1OC (centres undefined)	147*[activator]	424	127	6	138	38	1	102	99	90	97	62	RGS4-Gao HTS=138*
CN1C(=O)c2ccccc2C(C(=O)NCCCN2CCCC2=O)C1c1c[nH]c2ccccc12 (centres undefined)	102	102	103	10	105	6	/	/	/	/	/	/
C=CCn1c(SCC(=O)c2[nH]c(C)c(C(=O)OCC)c2C)nc2scc(-c3ccc(OC)c(OC)c3)c2c1=O	109	191*[activator]	105	22	168*[activator]	6	0	100	105	101	102	99
CCC(C)Sc1nc(O)cc(=O)[nH]1 (centres undefined)	89	131	248*[activator]	239*	110	21	2	98	104	100	101	88	RGS4-Gao HTS=110*

Bioassay records (PubChem)
